HPGD inh = qHTS Assay for Inhibitors of HPGD (15-Hydroxyprostaglandin Dehydrogenase). 15-hydroxyprostaglandin dehydrogenase [NAD(+)] (Homo sapiens), P15428. purified HPGD, NADH fluorescence kinetic, PGE2 substrate. Potency, µM, for the others: at the top dose activity change, negative = inhibition, hits mostly inhibitors. hit rate 4.3% among 150,000. AID 894, 2007; active means well fitted inhibition curve with a large enough effect, not every such curve was filed as active; inconclusive means small, poorly fitted or top-dose-only effect, or another doubt; inactive means no such curve, though single readings can be large or run the other way
Target sequence (P15428 whole entry, looked up): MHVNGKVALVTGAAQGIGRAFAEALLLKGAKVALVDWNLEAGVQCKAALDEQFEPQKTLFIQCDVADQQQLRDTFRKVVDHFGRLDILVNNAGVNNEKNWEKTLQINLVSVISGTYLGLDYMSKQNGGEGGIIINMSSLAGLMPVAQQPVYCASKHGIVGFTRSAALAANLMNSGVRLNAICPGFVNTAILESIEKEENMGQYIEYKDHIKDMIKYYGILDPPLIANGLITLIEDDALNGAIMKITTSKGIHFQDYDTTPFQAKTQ
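NADH formation kinetics: reaction with 30 uM PGE2 and 1 mM NAD+ (final), 20 nM enzyme, Tris-HCl pH 8 with Tween 20, after 15 min compound preincubation at room temperature. Fluorescence change, last versus first of five reads.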
Tau ThT inhib = qHTS for Inhibitors of Tau Fibril Formation, Thioflavin T Binding | Microtubule-associated protein tau (Homo sapiens), P10636 | recombinant tau K18 P301L, heparin-induced fibrillization, ThT fluorescence | Potency, µM (highest dose often 57.4 µM), for the others: top-dose activity, negative = inhibition, hits mostly inhibitors | hit rate 2.1% among 270,000; further: nearly all actives have a fitted effect of over 55% in size
Target sequence (P10636 561-689 P618L limits assumed): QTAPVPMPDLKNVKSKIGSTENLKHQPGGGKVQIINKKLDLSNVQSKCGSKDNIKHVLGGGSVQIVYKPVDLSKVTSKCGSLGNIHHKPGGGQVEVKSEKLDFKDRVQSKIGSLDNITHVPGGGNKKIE
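Using a mix of unlabeled (15 uM) and Alexa 594-labeled (0.24 uM) tau K18 P301L, heparin-triggered fibrillization over 6 hr at 37 C was scored by ThT fluorescence.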
Tau fluor cs = Counterscreen qHTS for Inhibitors of Tau Fibril Formation, Fluorescence Polarization. tau K18 P301L Alexa594 fluorescence, heparin fibrillization. Potency, µM (titrated, usually from 57.7 µM), for inactives: at the highest dose activity change, negative = decrease. AID 1463, 2008. hit rate 0.93% among 280,000; further: nearly all actives have a fitted effect of over 55% in size
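Human tau K18 P301L (15 uM unlabeled, 0.24 uM Alexa 594-labeled) in 100 mM sodium acetate pH 7 with 20 uM heparin, 6 hr at 37 C. ThT 30 uM added, 1 hr ambient; Alexa 594 FP and total fluorescence read at 555/632 nm.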
Tau fibril FP = qHTS for Inhibitors of Tau Fibril Formation, Fluorescence Polarization; Microtubule-associated protein tau (Homo sapiens), P10636; AID 1468, 2008; hit rate 0.39% among 280,000; Potency, µM (highest dose often 57.7 µM), for inactives: at the highest dose activity, negative = inhibition, hits mostly inhibitors; K18 P301L tau heparin fibrillization, Alexa594 FP, 6 h; further: nearly all actives have a fitted effect of over 55% in size
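Quantitative HTS format: compounds meet 15 uM recombinant K18 P301L tau and Alexa 594-tau tracer in 100 mM sodium acetate pH 7; 20 uM heparin triggers fibrillization at 37 C over 6 hr; FP gives the signal.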
JMJD2E inh = qHTS Assay for Inhibitors of Human Jumonji Domain Containing 2E (JMJD2E); JMJD2E catalytic domain, FDH-coupled NADH fluorescence (FDH is formaldehyde dehydrogenase); Potency, µM (series often up to 57.1 µM), for inactives: top-dose activity change, negative = inhibition, usual class: inhibitors; hit rate 1.6% among 230,000; AID 2147, 2009; active means well fitted inhibition curve with a large enough effect, not every such curve was filed as active; inconclusive means small, poorly fitted or top-dose-only effect, or another doubt; inactive means no such curve, though single readings can be large or run the other way;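 further: 0% = wells with enzyme and -100% = buffer wells without enzyme; nearly all actives have a fitted effect of over 50% in size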
Target sequence (B2RXH2 1-337 limits assumed): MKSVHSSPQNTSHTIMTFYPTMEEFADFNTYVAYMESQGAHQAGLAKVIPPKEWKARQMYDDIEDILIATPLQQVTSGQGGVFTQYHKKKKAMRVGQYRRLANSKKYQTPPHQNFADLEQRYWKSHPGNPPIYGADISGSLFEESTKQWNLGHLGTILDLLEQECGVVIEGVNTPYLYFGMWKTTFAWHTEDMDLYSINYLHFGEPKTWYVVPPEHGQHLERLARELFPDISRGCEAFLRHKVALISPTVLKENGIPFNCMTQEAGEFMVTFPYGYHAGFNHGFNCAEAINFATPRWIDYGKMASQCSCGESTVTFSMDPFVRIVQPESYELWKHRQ
ALDH1A1 block = qHTS Assay for Inhibitors of Aldehyde Dehydrogenase 1 (ALDH1A1); Purified ALDH1A1, NADH fluorescence, propionaldehyde substrate; Potency, µM (highest dose often 75.3 µM), without a hit: at the highest dose activity, negative = inhibition, usual class: inhibitors; hit rate 7.3% among 220,000; AID 1030, 2008; active means well fitted inhibition curve with a large enough effect, not every such curve was filed as active; inconclusive means small, poorly fitted or top-dose-only effect, or another doubt; inactive means no such curve, though single readings can be large or run the other way;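 further: plate controls were no enzyme wells and a reference inhibitor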
Numbers without * were called inactive; ? = inconclusive; . = not tested or not shown; [ ] = remark or other dose. A selection: hits, their analogues and other compounds. The true share with any hit is near 9.9%. Unless noted, the call rests on the fitted dose curve; in most records, active means well fitted curve in the direction sought with a large enough effect; inconclusive means small, poorly fitted or top-dose-only effect, or another doubt; inactive means no such curve, though single readings can be large; an effect the other way counts as inactive or inconclusive. Unless noted, on the % scale 0 is the no-effect control and ±100 the full control effect; potency means the concentration at half of the fitted maximal effect.

SMILES	HPGD inh	Tau ThT inhib	Tau fluor cs	Tau fibril FP	JMJD2E inh	ALDH1A1 block
S=C(Cc1cccnc1)N1CCOCC1	22.4µM*	?	7.6%	-7.0%	-16.0%	12.6µM*
CC(Nc1oc(-c2ccccc2)nc1-c1cccc2ccccc12)c1ccccc1 (stereo not given)	-3.6%	-14.1%	-4.7%	-3.3%	-21.8%	-11.6%
CCc1ccc(NS(=O)(=O)c2ccc(-c3cc(C)no3)cc2)cc1	.	6.4%	?	?	.	.
CCSc1nnnn1-c1ccccc1	-8.1%	-9.1%	-9.2%	-5.3%	3.6%	?
COc1cccc(C(=O)N(Cc2ccc(N(C)C)cc2)Cc2ccco2)c1	.	-15.6%	-26.3%	0.6%	.	.
Cc1ccc(O)c(C(=O)c2coc(=N)c(C(=O)NC(C)C)c2)c1	17.8µM*	-6.9%	-5.9%	4.6%	7.2%	?
S=c1[nH]nc(CSc2nc3ccccc3s2)o1	-25.9%	-15.0%	-6.3%	-7.0%	-15.0%	17.8µM*
Cc1cccc(CN2C(=O)c3ccccc3S(=O)(=O)c3ccc(C(=O)N4CCN(c5cc(C)ccc5C)CC4)cc32)c1	.	0.8%	-5.6%	-4.3%	.	.
O=C1c2ccccc2C(O)(Cc2ccccc2)N1C1CCCCC1 (stereo not given)	-12.5%	-1.0%	0.3%	1.3%	-0.3%	22.4µM*
CCOC(=O)c1c(CC(C)C)csc1/N=C/C1C(=O)CC(C)(C)CC1=O	.	?	-20.9%	3.4%	-13.3%	6.31µM*
CCOC(=O)c1sc(SCC(=O)Nc2ccc(N(C)C)cc2)nc1N	-6.2%	14.1µM*	?	7.8%	-6.2%	22.4µM*
Cc1ccc(S(=O)(=O)n2ccc(=O)[nH]2)cc1	.	3.6%	1.2%	6.6%	10.3%	-2.0%
Cc1cccc(NC(=O)c2c(NC(=O)c3ccccc3)sc3c2CCCC3)c1	.	10µM*	?	?	.	.
CCN1C(=O)C(O)(C2COC(C)(C)CC2=O)c2ccccc21 (stereo not given)	-6.1%	-5.8%	2.7%	3.7%	-0.2%	?
CC(=O)Nc1ccc(C2=NN(c3ccccc3)C(c3cccs3)C2)cc1 (stereo not given)	.	-10.9%	8.91µM*[quencher]	?	?	?
Cc1ccc(OCc2nnc(SCC(=O)O)n2N)cc1	-6.8%	-0.6%	0.6%	1.2%	-10.6%	-2.3%
COc1ccc(OC2C=CC(C#Cc3ccc(F)cc3F)OC2CO)cc1 (stereo not given)	.	-20.8%[11.5 µM]	-12.5%[11.6 µM]	-2.0%[11.6 µM]	.	-6.7%[13.5 µM]
O=C(Nc1ccc(Br)cc1)c1ccccc1CC[N+](=O)[O-]	-27.2%	-12.0%	-19.6%	?	-16.3%	?
CCc1nc(NCCCCCO)c2nnn(Cc3ccccc3F)c2n1	-7.1%	-4.8%	-12.1%	8.5%	-2.6%	1.41µM*
COc1ccc(Cc2noc(CN3CCN(Cc4cccc(Cl)c4)CC3)n2)cc1OC	.	-2.8%	-1.4%	-6.1%	-0.6%	8.91µM*
Cc1sc2ncnc(N3CCC(C)CC3)c2c1C	22.4µM*	9.8%	-2.4%	-0.1%	-8.2%	2.8%
Cc1ccc(NC(=O)c2ccc(NC(=O)N3CCSc4nc(C)cc(C)c43)cc2)c(Cl)c1	.	5.6%	5.0%	1.0%	.	.
CC(/C=N/NC(=O)c1ccncc1)=C\c1ccc(C(C)C)cc1	.	20µM*	-21.1%	?	?	?
CCC(C)(C)NC(=O)c1ccc2c(c1)S(=O)(=O)c1ccccc1C2=O	25.1µM*	-10.2%	-18.5%	9.3%	-3.2%	3.55µM*
N#CC1=C(N)N(c2ccc(Oc3ccccc3)cc2)C(=O)C1	-2.3%	?	-12.8%	-1.3%	-1.0%	25.1µM*
SMILES	HPGD inh	Tau ThT inhib	Tau fluor cs	Tau fibril FP	JMJD2E inh	ALDH1A1 block
N#Cc1c(NC(=S)NC(=O)C2CCCC2)sc2c1CCCCC2	.	-5.7%	-10.3%	1.2%	-1.4%	10µM*
COc1cc(C)nc(NC(=S)N(C)C(=O)c2ccccc2)n1	.	-16.7%	-10.7%	-5.2%	-4.3%	.
O=C(Nc1ccc(CCC(=O)N2CCCC2)cc1)c1ncn[nH]1	28.2µM*	-14.7%	1.8%	2.2%	-5.1%	8.9%
Cc1cccc(-c2noc(CCC(=O)NCC3CCCO3)n2)c1 (stereo not given)	25.1µM*	-2.7%	-4.2%	3.1%	-0.3%	0.9%
O=c1c(O[C@@H]2O[C@H](CO)[C@@H](O)[C@H](O)[C@H]2O)c(-c2ccc(O)c(O)c2)oc2cc(O)cc(O)c12	.	?	-27.0%	-4.6%	12.6µM*	.
COc1ccc(C2=NOC(C(=O)NCc3ccco3)C2)cc1 (stereo not given)	?	-13.7%	-9.9%	-3.0%	-2.7%	22.4µM*
COC(=O)[C@H](COC(C)(C)C)NC(=O)O[C@@H]1C(=O)c2cc(Br)ccc2O[C@H]1c1cccc(OC)c1	-8.8%	-10.0%	-11.2%	-3.0%	7.2%	10.9%
COc1ccc(S(=O)(=O)N(C)c2ccc(C(=O)N3CCC(C(N)=O)CC3)cc2)cc1OC	.	4.2%	2.0%	2.5%	-1.1%	-15.4%
O=C(Nc1ccccn1)c1ccc2c(c1)S(=O)(=O)c1ccccc1C2=O	-15.7%	?	-17.3%	8.3%	0.9%	15.8µM*
O=C1ON=C(c2ccc(Cl)cc2)/C1=C/c1ccc(O)cc1	.	?	-21.5%	3.2%	?	12.6µM*
CN(C)c1ccc(CNC(=O)C2CCCN(S(=O)(=O)c3ccc4c(c3)CCCC(=O)N4)C2)cc1 (stereo not given)	.	-3.2%	-12.5%	-11.9%	.	.
CCOC(=O)C1CSc2[nH]c(=O)sc2C1c1ccccc1 (stereo not given)	-6.8%	-18.9%	-19.2%	7.1%	-1.1%	28.2µM*
O=C(c1cnn2c(C(F)(F)F)cc(-c3ccc(Br)cc3)nc12)N1CCOCC1	?	0.1%	-4.6%	-5.9%	0.8%	15.6%
C=C(C)COc1ccc(-c2[nH]ncc2-c2ccc(OC)cc2)c(O)c1	.	-14.9%	11.2µM*[quencher]	?	?	.
O=C1CSc2ccccc2N1Cc1ccccc1F	-31.0%	-3.5%	-10.3%	-6.6%	6.5%	22.4µM*
Brc1ccc(-c2csc(N3CCc4ccccc4C3)n2)cc1	-10.5%	?	-25.2%	6.5%	-1.7%	20.9%

Source: PubChem
